The source of these data is PubChem BioAssay (EPA / NIEHS).

Test [1] in a line: CEETOX_H295R_OHPREG_noMTC: CeeTox H295R High-throughput Steroidogenesis Assay for OH-Pregnenolone (OHPREG), maximum tolerated concentration (MTC) filtered results only (AID 2283912). Particulars: actives raise or lower the signal. In a few lines: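 Readout is HPLC-MS/MS quantification of 17alpha-hydroxypregnenolone released by forskolin-stimulated H295R cells over 48 h of chemical exposure, DMSO as baseline.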

Test [2] can be described thus: CEETOX_H295R_OHPROG_noMTC: CeeTox H295R High-throughput Steroidogenesis Assay for OH-Progesterone (OHPROG), maximum tolerated concentration (MTC) filtered results only (AID 2283914). As to conditions: actives raise or lower the signal. In a few lines:
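Analysis uses all tested concentrations, without maximum-tolerated-concentration screening by MTT. H295R cells, forskolin-primed (10 uM, 48 h), receive chemical for 48 h; hormone in medium measured by HPLC-MS/MS, with bidirectional curve fitting against DMSO.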

A short description of test [3]: CEETOX_H295R_ESTRADIOL_noMTC: CeeTox H295R High-throughput Steroidogenesis Assay for Estradiol, maximum tolerated concentration (MTC) filtered results only (AID 2283919). Particulars: actives raise or lower the signal. In a few lines:
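Readout: dansyl-derivatized estradiol quantified by LC-MS/MS in medium from H295R cells dosed 48 h (0.1% DMSO) following 48 h forskolin (10 uM) prestimulation. Gain or loss of signal fitted against DMSO; no MTC filtering applied.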

A short description of test [4]: CEETOX_H295R_PROG_noMTC: CeeTox H295R High-throughput Steroidogenesis Assay for Progesterone (PROG), maximum tolerated concentration (MTC) filtered results only (AID 2283920). As to conditions: actives raise or lower the signal. In a few lines: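 Progesterone synthesis in the human adrenal line H295R is measured by HPLC-MS/MS after 48 h chemical exposure following 48 h forskolin (10 uM) stimulation. Activity in either direction is fitted relative to DMSO.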

A short description of test [5]: CEETOX_H295R_ESTRONE_noMTC: CeeTox H295R High-throughput Steroidogenesis Assay for Estrone, maximum tolerated concentration (MTC) filtered results only (AID 2283921). Particulars: actives raise or lower the signal. In a few lines:
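Estrone in spent medium, quantified by tandem MS following dansyl chloride derivatization, after 48 h chemical exposure (0.1% DMSO) of forskolin-prestimulated (10 uM, 48 h) H295R cells; concentrations not MTC-filtered, bidirectional fit against DMSO.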

The nature of test [6]: CEETOX_H295R_CORTISOL_noMTC: CeeTox H295R High-throughput Steroidogenesis Assay for Cortisol, maximum tolerated concentration (MTC) filtered results only (AID 2283916). Particulars: actives raise or lower the signal. In a few lines:
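H295R adrenal cells were pre-stimulated 48 h with 10 uM forskolin, then exposed 48 h to test chemical in 0.1% DMSO. Medium cortisol was measured by MTBE extraction and HPLC-MS/MS; bidirectional fit versus DMSO, concentrations not MTC-filtered.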

Test [7] in a line: CEETOX_H295R_CORTIC_noMTC: CeeTox H295R High-throughput Steroidogenesis Assay for Corticosterone (CORTIC), maximum tolerated concentration (MTC) filtered results only (AID 2283917). As to conditions: actives raise or lower the signal. In a few lines:
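Forskolin-stimulated (10 uM, 48 h) H295R cells are dosed 48 h with chemical in DMSO (0.1% final); corticosterone change is quantified by HPLC-MS/MS and fitted bidirectionally against DMSO, unfiltered for MTT-derived MTC.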

Test [8] is described as follows: CEETOX_H295R_DOC_noMTC: CeeTox H295R High-throughput Steroidogenesis Assay for DOC, maximum tolerated concentration (MTC) filtered results only (AID 2283918). As to conditions: actives raise or lower the signal. In a few lines: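 H295R cells prestimulated 48 h with 10 uM forskolin, then exposed 48 h to test chemical (0.1% DMSO final). Medium 11-deoxycorticosterone extracted with MTBE, quantified by HPLC-MS/MS; bidirectional fit versus DMSO, concentrations not MTC-filtered.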

Test [9] is described as follows: CEETOX_H295R_ANDR_noMTC: CeeTox H295R High-throughput Steroidogenesis Assay for Androstenedione (ANDR), maximum tolerated concentration (MTC) filtered results only (AID 2283915). Particulars: actives raise or lower the signal. In a few lines: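 Androstenedione secreted into medium was measured by LC-MS/MS after MTBE extraction. Human adrenal H295R cells received 10 uM forskolin for 48 h before 48 h chemical exposure (0.1% DMSO). Gain or loss fitted against DMSO, including concentrations above the MTT-derived MTC.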

Test [10] in a line: CEETOX_H295R_TESTO_noMTC: CeeTox H295R High-throughput Steroidogenesis Assay for Testosterone (TESTO), maximum tolerated concentration (MTC) filtered results only (AID 2283924). As to conditions: actives raise or lower the signal. In a few lines:
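Medium testosterone, measured by HPLC-MS/MS after liquid-liquid extraction, was fitted in both directions relative to DMSO without MTC filtering. Adrenal H295R cells received 48 h chemical exposure (0.1% DMSO final) after 48 h forskolin (10 uM) prestimulation; viability by MTT.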

Test [11] has as its target Thyroid hormone receptor alpha (Rattus norvegicus) + Thyroid hormone receptor beta (Rattus norvegicus) (UniProt P18113+P63059). Kind of test: TOX21_TR_LUC_GH3_Agonist_Followup: Tox21 GH3 Thyroid Hormone Receptor Agonism Luciferase Follow-Up Assay (AID 2283939; active = hit-call score of the fitted dose curve at least 0.9, where 1 is the maximum). In a few lines:
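Agonist-mode confirmatory run: 15 concentrations (5 nM to 92 uM final) on GH3 rat pituitary cells, 24 h at 37C/5% CO2, T3 as positive control. Luminescence read with ONE-Glo after 30 min.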

Test [12] has as its target THRA (gene 7067) (UniProt P10827). Kind of test: TOX21_TRA_COA_Agonist_Followup_ratio: Tox21 Thyroid Hormone Receptor alpha Agonism through Coactivator Recruitment Follow-Up Assay, Ratio (AID 2283948). In a few lines: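 Agonist-mode biochemical TR-FRET with TRα LBD and SRC-2 coactivator peptide; activity expressed as percent of T3 response over DMSO baseline.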
The target of test [13] is THRB (gene 7068) (UniProt P10828). Kind of test: TOX21_TRB_BLA_Agonist_Followup_ratio: Tox21 Thyroid Hormone Receptor beta Agonism Beta-lactamase (BLA) Follow-Up Assay, Ratio (AID 2283954; active = hit-call score of the fitted dose curve at least 0.9, where 1 is the maximum). In a few lines: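 Agonist mode: compounds (11-point, triplicate) incubated 18 h with HEK293T cells carrying GAL4-DBD/human TRβ-LBD and UAS-β-lactamase. Blue/green (460/530 nm) FRET ratio read after 2 h CCF4-AM loading; CellTiter-Glo viability run in the same plates.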

For test [14] the target is unchanged. Kind of test: TOX21_TRB_COA_Agonist_Followup_ratio: Tox21 Thyroid Hormone Receptor beta Agonism through Coactivator Recruitment Follow-Up Assay, Ratio (AID 2283963). In a few lines:
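Signal is the 520/495 nm emission ratio (excitation 340 nm), scaled between DMSO-only wells as 0% and T3 wells as 100%. It reflects fluorescein-labeled SRC-2 peptide recruitment to GST-TRβ ligand-binding domain detected via terbium anti-GST antibody.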

Test [15] has as its target Retinoic acid receptor RXR-alpha (Homo sapiens) (UniProt P19793). Description: TOX21_TR_RXR_BLA_Agonist_Followup_ratio: Tox21 Thyroid Hormone Receptor beta Retinoid X Receptor alpha (RXRa) Agonism Beta-lactamase (BLA) Follow-Up Assay, Ratio (AID 2283968; active = hit-call score of the fitted dose curve at least 0.9, where 1 is the maximum). In a few lines: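 Cells were first allowed to attach for 5 h, after which compounds in DMSO were pinned at 11 concentrations and incubated 16 h at 37C. LiveBLAzer CCF4-AM substrate was then added for 2 h at room temperature before reading 460 and 530 nm fluorescence.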

Test [16] has as its target PGR (gene 5241) (UniProt P06401). Kind of test: TOX21_PR_BLA_Followup_Antagonist_ratio: Tox21 HEK293 Progesterone Receptor (PR) Antagonism Beta-lactamase Follow-Up Assay, Ratio (AID 2283934; active = hit-call score of the fitted dose curve at least 0.9, where 1 is the maximum). In a few lines:
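Cells are plated, rested 6 hr, then dosed with test compound in DMSO and challenged with 1 nM promegestone. After 16 hr incubation, substrate loading for 2 h at room temperature precedes fluorescence reading; viability is measured in the same wells.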

Test [17] in a line: TOX21_PR_BLA_Followup_Agonist_viability: Viability Assessment in the Tox21 HEK293 Progesterone Receptor (PR) Agonism Beta-lactamase Follow-Up Assay (AID 2283935; active = hit-call score of the fitted dose curve at least 0.9, where 1 is the maximum;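 also: signal loss means lower viability so actives are cytotoxic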). In a few lines: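 Cells were plated in medium with 2% charcoal-stripped FBS and rested 6 hr. Compounds in DMSO were then added for 16 hr at 37C, followed by the FRET substrate step and CellTiter-Glo luminescence after 30 min.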

The nature of test [18]: TOX21_PR_BLA_Followup_Antagonist_viability: Viability Assessment in the Tox21 HEK293 Progesterone Receptor (PR) Antagonism Beta-lactamase Follow-Up Assay (AID 2283936; active = hit-call score of the fitted dose curve at least 0.9, where 1 is the maximum;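 also: cells exposed to compound with R5020 agonist for 16 h; hits lower the luminescence signal meaning cytotoxicity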). In a few lines: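 PR-UAS-bla HEK293T cells in medium with 2% charcoal-stripped FBS were treated with compounds plus R5020 for 16 hr at 37C. After the beta-lactamase read, CellTiter-Glo was added to the same wells and luminescence read after 30 min at room temperature.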

Test [19] addresses PGR (gene 5241) (UniProt P06401). Description: TOX21_PR_LUC_Followup_Antagonist: Tox21 HEK293 Progesterone Receptor (PR) Antagonism Luciferase Follow-Up Assay (AID 2283938; active = hit-call score of the fitted dose curve at least 0.9, where 1 is the maximum;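 also: curve fitted upward as signal gain over DMSO baseline despite antagonist label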). In a few lines:
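Luciferase reporter in HEK293-PR-A-luc cells: 16 h compound treatment at 37C, ONE-Glo luminescence detection, DMSO as negative control and baseline.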

The nature of test [20]: TOX21_PR_LUC_Followup_Agonist_viability: Viability Assessment in the Tox21 HEK293 Progesterone Receptor (PR) Agonism Luciferase Follow-Up Assay (AID 2283941; active = hit-call score of the fitted dose curve at least 0.9, where 1 is the maximum;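 also: loss of signal means cytotoxicity so actives lower viability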). In a few lines: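 Multiplexed viability endpoint of the PR agonist luciferase follow-up: HEK293-PR-A-luc cells treated 16 h at 37C, with viability scored as decrease in CellTiter-Glo ATP signal.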

Each structure is given as a SMILES string. Inconclusive results are not listed. Activity calls are given as the source filed them. The calls were made as follows, unless noted: active = hit-call score of the fitted dose curve at least 0.9, where 1 is the maximum; inactive = score below 0.9.

Chain of PGR (gene 5241) (P06401 whole entry, looked up): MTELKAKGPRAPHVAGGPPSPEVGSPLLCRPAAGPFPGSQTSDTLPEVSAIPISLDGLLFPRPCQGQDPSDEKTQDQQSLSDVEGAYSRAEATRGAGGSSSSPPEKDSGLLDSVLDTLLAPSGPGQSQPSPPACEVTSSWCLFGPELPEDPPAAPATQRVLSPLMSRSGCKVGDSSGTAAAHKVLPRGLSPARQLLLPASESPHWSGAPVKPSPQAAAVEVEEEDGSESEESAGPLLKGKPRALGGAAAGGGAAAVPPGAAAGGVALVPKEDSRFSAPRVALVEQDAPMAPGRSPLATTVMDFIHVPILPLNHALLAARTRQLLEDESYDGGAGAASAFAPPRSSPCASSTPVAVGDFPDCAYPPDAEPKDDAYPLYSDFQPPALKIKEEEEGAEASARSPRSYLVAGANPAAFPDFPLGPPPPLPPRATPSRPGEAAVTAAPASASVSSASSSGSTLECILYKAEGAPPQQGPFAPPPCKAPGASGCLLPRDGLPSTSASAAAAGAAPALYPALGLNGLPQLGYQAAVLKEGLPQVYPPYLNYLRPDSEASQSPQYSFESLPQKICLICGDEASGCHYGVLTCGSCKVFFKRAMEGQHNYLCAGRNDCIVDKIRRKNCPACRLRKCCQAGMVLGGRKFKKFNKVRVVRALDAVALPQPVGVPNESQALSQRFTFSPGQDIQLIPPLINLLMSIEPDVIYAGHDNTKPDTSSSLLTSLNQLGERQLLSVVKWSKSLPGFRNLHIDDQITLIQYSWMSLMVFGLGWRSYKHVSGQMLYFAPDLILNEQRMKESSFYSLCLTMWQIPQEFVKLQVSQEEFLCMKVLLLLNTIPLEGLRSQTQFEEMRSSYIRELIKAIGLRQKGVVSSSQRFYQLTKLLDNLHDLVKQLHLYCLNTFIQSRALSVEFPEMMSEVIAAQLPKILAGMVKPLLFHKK
Chain of THRB (gene 7068) (P10828 whole entry, looked up, the tested form may be a part): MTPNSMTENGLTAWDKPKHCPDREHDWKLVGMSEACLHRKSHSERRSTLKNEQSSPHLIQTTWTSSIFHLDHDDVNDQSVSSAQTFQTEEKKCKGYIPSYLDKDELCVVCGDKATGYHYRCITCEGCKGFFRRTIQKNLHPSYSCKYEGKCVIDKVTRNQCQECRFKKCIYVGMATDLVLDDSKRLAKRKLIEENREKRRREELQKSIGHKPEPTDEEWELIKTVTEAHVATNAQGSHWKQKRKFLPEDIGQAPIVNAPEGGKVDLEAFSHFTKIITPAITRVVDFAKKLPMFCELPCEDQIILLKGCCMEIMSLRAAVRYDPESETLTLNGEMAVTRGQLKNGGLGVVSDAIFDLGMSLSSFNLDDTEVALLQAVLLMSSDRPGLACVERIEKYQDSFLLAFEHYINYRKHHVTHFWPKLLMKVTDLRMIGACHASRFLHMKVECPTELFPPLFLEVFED
Chain of Retinoic acid receptor RXR-alpha (Homo sapiens) (P19793 whole entry, looked up): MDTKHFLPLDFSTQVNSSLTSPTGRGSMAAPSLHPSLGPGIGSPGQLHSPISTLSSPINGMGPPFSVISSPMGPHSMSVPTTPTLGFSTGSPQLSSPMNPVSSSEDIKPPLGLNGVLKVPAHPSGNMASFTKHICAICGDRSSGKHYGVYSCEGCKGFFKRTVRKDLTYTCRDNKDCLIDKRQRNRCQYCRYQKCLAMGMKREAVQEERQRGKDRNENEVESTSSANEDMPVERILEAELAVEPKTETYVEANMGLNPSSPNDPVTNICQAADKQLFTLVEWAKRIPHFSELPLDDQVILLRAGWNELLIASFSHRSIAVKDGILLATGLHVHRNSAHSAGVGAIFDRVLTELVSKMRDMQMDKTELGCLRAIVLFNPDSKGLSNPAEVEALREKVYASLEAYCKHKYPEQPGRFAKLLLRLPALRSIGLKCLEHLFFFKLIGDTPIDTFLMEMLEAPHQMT
Chain of THRA (gene 7067) (P10827 whole entry, looked up, the tested form may be a part): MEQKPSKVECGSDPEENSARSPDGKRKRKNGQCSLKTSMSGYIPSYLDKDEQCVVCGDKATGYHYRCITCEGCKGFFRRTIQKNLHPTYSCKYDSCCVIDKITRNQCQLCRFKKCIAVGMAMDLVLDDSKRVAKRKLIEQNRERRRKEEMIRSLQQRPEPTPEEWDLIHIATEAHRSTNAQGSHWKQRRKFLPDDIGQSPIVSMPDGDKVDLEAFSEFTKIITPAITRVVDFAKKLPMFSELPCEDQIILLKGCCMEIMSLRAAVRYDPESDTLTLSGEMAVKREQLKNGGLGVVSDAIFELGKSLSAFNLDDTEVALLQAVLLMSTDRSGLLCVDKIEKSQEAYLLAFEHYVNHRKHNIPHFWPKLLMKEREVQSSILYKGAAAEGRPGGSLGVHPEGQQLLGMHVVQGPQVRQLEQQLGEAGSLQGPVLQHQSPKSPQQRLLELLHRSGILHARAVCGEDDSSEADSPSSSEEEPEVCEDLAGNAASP
Chain of Thyroid hormone receptor alpha (Rattus norvegicus) + Thyroid hormone receptor beta (Rattus norvegicus) (P63059 whole entry, looked up): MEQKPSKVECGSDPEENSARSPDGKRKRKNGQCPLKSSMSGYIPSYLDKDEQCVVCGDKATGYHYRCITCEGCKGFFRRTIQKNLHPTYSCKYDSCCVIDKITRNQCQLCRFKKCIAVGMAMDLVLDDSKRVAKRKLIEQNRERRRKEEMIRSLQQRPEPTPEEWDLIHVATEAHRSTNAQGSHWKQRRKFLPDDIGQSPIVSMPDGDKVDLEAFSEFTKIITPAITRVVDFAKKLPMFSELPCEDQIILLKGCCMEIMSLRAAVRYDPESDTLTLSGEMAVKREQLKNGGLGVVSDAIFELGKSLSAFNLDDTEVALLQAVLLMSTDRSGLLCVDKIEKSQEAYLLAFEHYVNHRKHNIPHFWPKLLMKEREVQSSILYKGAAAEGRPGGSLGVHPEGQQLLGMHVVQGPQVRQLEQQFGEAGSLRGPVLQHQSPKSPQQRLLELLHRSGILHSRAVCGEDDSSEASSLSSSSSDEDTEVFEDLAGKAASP
Chain of Thyroid hormone receptor alpha (Rattus norvegicus) + Thyroid hormone receptor beta (Rattus norvegicus) (P18113 whole entry, looked up): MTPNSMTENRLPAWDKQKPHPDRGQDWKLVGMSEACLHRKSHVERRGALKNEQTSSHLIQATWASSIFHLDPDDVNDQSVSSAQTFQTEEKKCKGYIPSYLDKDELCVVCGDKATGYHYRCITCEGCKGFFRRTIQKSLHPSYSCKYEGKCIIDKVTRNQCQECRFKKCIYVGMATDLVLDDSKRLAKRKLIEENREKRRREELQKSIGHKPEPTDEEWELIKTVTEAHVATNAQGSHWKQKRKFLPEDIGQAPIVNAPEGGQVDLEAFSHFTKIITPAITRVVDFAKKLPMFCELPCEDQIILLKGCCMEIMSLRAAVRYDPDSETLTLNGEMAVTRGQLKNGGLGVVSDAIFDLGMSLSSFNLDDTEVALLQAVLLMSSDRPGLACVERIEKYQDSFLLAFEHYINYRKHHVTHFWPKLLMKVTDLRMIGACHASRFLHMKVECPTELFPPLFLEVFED

As for `COC(=O)C1CCC(C(=O)OC)CC1` (stereo not drawn), the call in test [1], in [2], in test [3], in [4] and in test [5] was inactive.
Regarding `CC(C)OC(=O)c1ccccc1C(=O)OC(C)C`, the compound was called inactive in [1], in test [2], in test [6], in [7], in test [8] and in test [4].
Take `CCCCCCCOC(=O)c1ccccc1C(=O)OCCCCCCC`: the result in [1], in [2], in test [9], in test [6], in [7] and in test [8] was inactive. Besides, the result in test [4] and in [10] was inactive.
As to `O=S(=O)(O)c1ccc2ccccc2c1`, the result in [11], in [12], in [13], in test [14] and in test [15] was inactive.
On to `C#C[C@]1(O)CC[C@H]2[C@@H]3CCc4cc(OC)ccc4[C@H]3CC[C@@]21C`, for which the outcome in [16], in test [17], in test [18], in test [19] and in [20] was inactive.
In general, AC50 refers to the midpoint of the concentration-response curve, whichever way the signal moves. As to `C(=C(c1ccccc1)c1ccccc1)c1ccccc1`, the AC50 is 30.7 µM (active) in test [16] and 32.3 µM (active) in test [19]. The outcome in [17] and in [18] was inactive.
